D1 ag: human D1 receptor agonism | activation, % at 2 µM | 360,000 compounds, 1% hits | HEK293 T-REx D1 cells, calcium flux, agonist mode; in the data active means activation above about 30%; further: 0% is about no effect
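Tetracycline-induced HEK293 TREx D1 cells, force-coupled to calcium signalling, were dye-loaded with a no-wash calcium kit. Compound was pin-added after a 10 s baseline. Fluorescence was read kinetically at 1 cycle/s for 180 s, with calcium rises flagged as agonism.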
D1 antag: human D1 dopamine receptor antagonism | HEK293 TREx D1 cells, calcium flux, dopamine EC80; active compounds read low | activity change, negative = inhibition, % at 10 µM | 360,000 compounds, 3.2% hits; in the data active means activity change below about -30%; further: on the % scale 0 is the no-effect control and ±100 the full control effect
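Calcium flux readout: force-coupled, inducible Hek293 Trex D1 line, cells induced overnight at 30 C with tetracycline, dye-loaded 30–90 min at RT. Antagonism scored against EC80 dopamine challenge given 180 s after compound.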
D1 PAM: enhances dopamine response at the human D1 receptor. P21728. 360,000 compounds, 0.036% hits. potentiation, % at 10 µM. HEK293 TREx D1 cells, calcium flux, dopamine EC20 potentiation; in the data active means potentiation above about 30%; further: 0% is about no effect
DRD3 antagonist: blocks the human D3 dopamine receptor | P35462 | D3R cells, DiscoveRx beta-arrestin luminescence, antagonist mode; active compounds read low | max response, negative = inhibition, % | 360,000 compounds, 2.5% hits; in the data active means max response below about -50%; inconclusive means no clear call, values can overlap the other calls; further: on the % scale 0 is the no-effect control and ±100 the full control effect
Target sequence (P35462 whole entry, looked up): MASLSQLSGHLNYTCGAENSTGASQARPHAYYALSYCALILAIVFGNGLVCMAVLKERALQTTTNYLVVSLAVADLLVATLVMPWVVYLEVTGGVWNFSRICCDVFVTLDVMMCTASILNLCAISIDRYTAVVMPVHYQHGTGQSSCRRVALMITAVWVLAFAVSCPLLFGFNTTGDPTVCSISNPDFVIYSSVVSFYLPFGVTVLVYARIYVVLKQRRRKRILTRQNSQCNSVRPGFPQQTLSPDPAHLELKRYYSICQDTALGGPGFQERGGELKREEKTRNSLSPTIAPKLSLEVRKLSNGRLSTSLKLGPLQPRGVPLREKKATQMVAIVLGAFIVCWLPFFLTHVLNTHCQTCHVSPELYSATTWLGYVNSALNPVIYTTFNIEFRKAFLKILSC
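Cells plated overnight at 1500 cells/well, then exposed to library compounds with dopamine controls for 90 minutes at 37 degrees C. DiscoveRx reagent added for 30–60 minutes at room temperature; luminescence read, quantitative HTS format.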
DRD3 agonist: D3 dopamine receptor (human) agonism. P35462. D3R DiscoveRx beta-arrestin cells, luminescence, 90 min. max activation, %. 410,000 compounds, 0.58% hits; in the data active means max activation above about 30%; further: 0% is about no effect
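Cells at 1500/well, incubated overnight, then treated with pinned compounds (dopamine as control) for 90 min at 37 degrees C. DiscoveRx reagent added for 30 - 60 minutes at room temperature; luminescence read.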
ERG Ets-DNA blk: inhibitors of human ERG Ets domain-DNA interaction; P11308; fluorescence polarization, His-ERG Ets domain / labelled DNA; Potency, µM (titrated, usually from 76.9 µM), inactives show at the top dose FP activity, negative = inhibition, hits mostly inhibitors; 370,000 compounds, 0.028% hits; AID 624246; active means well fitted inhibition curve with a large enough effect in the polarisation, with a control signal flat; inconclusive means small, poorly fitted or top-dose-only effect, or effect the other way, or a change in a side signal; inactive means no such curve, though single readings can be large or run the other way; the % refers to the polarisation;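 further: polarization taken with two DNA probes labelled with fluorescein and Texas red; potency means the concentration at half of the fitted maximal effect; % of control where 0% means no effect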
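His-tagged ERG Ets domain (1 uM in the protein solution; 300mM KCl, 50mM Tris-HCl, 1mM EDTA, 1mM DTT, pH 7.5) received compound, then a probe mix of 5 nM fluorescein-DNA and 100nM Texas-615-DNA. Fluorescence polarization was read for both dyes.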
Starred values were filed as active, the others as inactive; ? = inconclusive; nt = no result given. Most compounds without a hit are left out; they make up all but 6.1% or so of the library.

SMILES | D1 ag | D1 antag | D1 PAM | DRD3 antagonist | DRD3 agonist | ERG Ets-DNA blk
CCOC(=O)C1=C(N)OC2=C(C(=O)CC(C)(C)C2)C12C(=O)Nc1ccccc12 (stereo unspecified) | 1 | -37* | -12 | -9 | 9 | nt
COC(=O)C1=C(c2ccc(OC)c(OC)c2)C[C@@H]2CC[C@H]1N2C(=O)NC1CC1 | 1 | nt | 1 | 32 | 16 | 9%
COC(=O)C1=C(c2ccc(F)cc2OCc2ccccc2)C[C@@H]2CC[C@H]1N2C(=O)NCCOc1ccc(OC)cc1 | 3 | -2 | -4 | -24 | -21 | -25%
O=C(COc1ccccc1)N1CCN(CC2CC=CCC2)CC1 (stereo unspecified) | 3 | -2 | nt | -57* | -14 | 7%
COc1ccccc1/C=N/N=C(/N)N[N+](=O)[O-] | 0 | 16 | -1 | -3 | 4 | nt
O=C1OC(c2ccc(Cl)cc2)=N/C1=C\N1CC2CC(C1)c1cccc(=O)n1C2 (stereo unspecified) | 2 | 2 | -2 | 4 | -2 | 9%
COc1ccc(CCNCc2cccn2C)cc1 | 5 | -5 | 3 | 5 | -5 | 3%
COC(=O)C1=C(c2ccc(OCc3ccccc3)cc2)C[C@@H]2CC[C@H]1N2C | nt | nt | nt | -20 | -8 | nt
Cn1c2ccccc2c2cnn(CC(=O)N3CCC4(CC3)OCCO4)c(=O)c21 | 0 | -31* | -1 | nt | nt | nt
COc1cccc(CNCCc2ccc(F)cc2)c1 | 10 | -2 | -6 | -6 | 2 | 5%
COc1ccccc1CN1CCN(C(=O)COc2ccccc2)CC1 | 0 | -5 | -2 | -81* | 1 | -8%
CCOc1ccc(-n2c(O)c(C=NCCN3CCNCC3)c(=O)[nH]c2=O)cc1 | 4 | 23 | 8 | 3 | 11 | 5%
CN(C)CCc1c[nH]c2cccc(O)c12 | nt | nt | nt | nt | -10 | nt
O=C1NC(=O)N(c2ccccc2F)C(=O)/C1=C/c1ccc(Sc2nc3ccccc3[nH]2)o1 | 116* | -10 | 5 | -14 | -2 | 154%
CCOc1ccc(-c2cc(C)[n+](CCc3ccc(OC)c(OC)c3)c(-c3ccc(OCC)cc3)c2)cc1 | 5 | 6 | 4 | -10 | -7 | 0%
CN(Cc1cccc(-c2cccnc2)c1)C(=O)Oc1ccc([N+](=O)[O-])cc1 | nt | nt | nt | 19 | 3 | nt
CCc1ccc2nc(N3CCC(C(=O)N4CCC5(CC4)OCCO5)CC3)sc2c1 | 5 | 2 | -1 | -18 | 4 | -5%
CCOc1ccc(-n2c(O)c(C=Nc3ccc(N(CC)CC)cc3)c(=O)[nH]c2=O)cc1 | 17 | 1 | -4 | -6 | -30 | nt
CC1C2Cc3ccc(O)cc3[C@]1(C)CCN2CCc1ccccc1 (stereo partly specified) | nt | nt | nt | -93* | -93 | -23%
CCCCCCN1CCN(c2ccccc2Cl)CC1 | 1 | -4 | -7 | -115* | 2 | -7%
C#CC1(O)CCC2C3CCC4=CC(=O)CCC4=C3C=CC21C (stereo unspecified) | nt | nt | nt | 13 | 2 | -1%
CCC(C)N1CCN(C(=O)Cc2ccccc2)CC1 (stereo unspecified) | 0 | 2 | -3 | -65* | -19 | -2%
CC(=O)Nc1cc(C(=O)N2CCC3(CC2)OCCO3)ccc1S(=O)(=O)c1ccc(Cl)cc1 | 2 | -87* | -3 | 13 | -1 | 0%
COC(=O)C1=C(c2ccccc2OCc2ccccc2)C[C@@H]2CC[C@H]1N2C(=O)NCCOc1ccc(OC)cc1 | 2 | -38* | -5 | ? | -28 | 2%
COC(=O)C1=C(c2ccc(OCc3ccccc3)cc2)C[C@@H]2CC[C@H]1N2C(=O)NC1CCN(Cc2ccccc2)CC1 | 2 | 9 | -3 | -94* | -33 | -2%
SMILES | D1 ag | D1 antag | D1 PAM | DRD3 antagonist | DRD3 agonist | ERG Ets-DNA blk
COc1ccc(-c2nc(CN3C(=O)CN=C(c4ccccc4)c4ccccc43)c(C)o2)cc1OC | 4 | -31* | -4 | nt | 10 | -1%
CCOc1ccc(C2(C#N)CC[N+](C)(C)CC2)cc1 | -1 | -15 | 3 | -51* | -2 | 4%
CC1OC(C)OC(C)O1 (stereo unspecified) | nt | nt | nt | nt | 10 | nt
CC12CCCCC1=[N+]([O-])CN2O (stereo unspecified) | 2 | 0 | 2 | -62* | 1 | -10%
Cn1c(O)c(C=NCCN2CCN(C(=O)Nc3ccccc3)CC2)c(=O)n(C)c1=O | 0 | 13 | -3 | 7 | 7 | -2%
CC1CCN(CC#CCOc2ccc(Cl)cc2)CC1 | -1 | -28 | -18 | -105* | -26 | 13%
Cc1cc(C)n(-c2ccc(NN=C(C#N)C#N)cc2)n1 | 41* | -31* | -2 | 0 | 0 | 1%
CN1CCCC1c1ccc(=O)[nH]c1 (stereo unspecified) | nt | nt | nt | 4 | 3 | 2%
Cc1ccccc1CN1CCN(Cc2ccccc2)CC1 | 1 | 12 | -8 | ? | -16 | 4%
COc1ccc(-n2nnnc2C(c2ccccc2OC(F)(F)F)N2CCC3(CC2)C(=O)NCN3c2ccccc2)cc1 (stereo unspecified) | nt | nt | nt | 71 | 19 | nt
CCOc1cc2c(cc1OCC)-n1cccc1C(c1cccc(OCC)c1O)NC2 (stereo unspecified) | 3 | 17 | 9 | -2 | -3 | 3%
Nc1cc(N2CCNCC2)ccc1[N+](=O)[O-] | 1 | 3 | -6 | -17 | -8 | -8%
c1ccc(C2(N3CCCCC3)CCCCC2)cc1 | nt | nt | nt | 0 | 0 | 5%
CCC12C=CCN3CCC4(c5cc(Br)c(OC)cc5N(C)C4C(O)(C(=O)OC)C1OC(C)=O)C32 (stereo unspecified) | 13 | 13 | -2 | 4 | 1 | 1%
CC(=O)C1CCC2C3CCC4CC(O)CCC4(C)C3C(O)CC12C (stereo unspecified) | nt | nt | nt | -17 | 5 | 6%
COc1cc(/C=C(/C)[N+](=O)[O-])ccc1OCc1ccccc1Cl | 11 | -13 | -9 | ? | -16 | -3%
O=C([O-])c1ccc(-[n+]2c(-c3ccccc3)cc(-c3ccccc3)cc2-c2ccccc2)cc1 | 5 | -14 | -7 | -15 | 55* | 1%
FCCN(CCF)c1cccc(Cl)c1 | 0 | -34* | 4 | 2 | 1 | 3%
C=CCN1CCc2cccc3c2[C@H]1Cc1ccc(O)c(O)c1-3 | 32* | -90* | 4 | -24 | 116* | -6%
Cc1ccc(CN2C3CCCC2CC(NC(=O)Nc2cccc(F)c2)C3)cc1 (stereo unspecified) | 30* | -42* | -6 | -99* | -17 | 1%
CC(Cc1ccccc1)N1C(=O)c2ccccc2C1=O (stereo unspecified) | 2 | -18 | -10 | -17 | 4 | 5%
Cc1cccc(CSc2nc3c(cc2C#N)CN(C)CC3)c1 | 1 | -4 | -3 | -26 | -1 | 8%

Screens deposited in PubChem by National Center for Advancing Translational Sciences (NCATS).
